Bioassay records (PubChem BioAssay)
In the library only some 2% were active in any assay of this set; here they are far more common.
LDHA block – inhibitors of human lactate dehydrogenase A. P00338. purified LDHA, NADH/diaphorase-resazurin fluorescence; active compounds read low. activity change, % (values are at about 110 or 230 µM). 0.15% of 480,000 active. AID 1347041; in the data active = activity change below about -30%; inconclusive = mostly about -25% to -30%;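 note: plate controls were DMSO wells for no effect and wells without enzyme for full effect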
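Enzyme activity of human lactate dehydrogenase 5 (2 nM; 0.06 mM NADH, 0.2 mM pyruvate, 5 min, RT) is measured via a resazurin/diaphorase fluorescence readout of residual NADH.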
FUS yeast rescue – rescues growth of FUS-expressing yeast; Potency, µM (titrated, usually from 76.6 µM), usual class: activators; S. cerevisiae FUS-expressing, growth rescue, OD600, 24 h; 0.24% of 390,000 active; AID 1347120;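 note: potency is the fitted concentration of half-maximal effect; plate controls were DMSO vehicle for no effect and reference control for full effect; nearly all actives have a fitted effect of over 55% in size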
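Steps: raffinose overnight preculture; dilution to OD 0.005 in 2% galactose minimal medium; compound addition (concentration series); 24hr at 30C, 99% humidity; absorbance read at 600 nm.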
TDP-43 yeast inh – rescues yeast growth from TDP-43 toxicity; TDP-43 expressing yeast growth rescue, BacTiter-Glo, 24 h; Potency, µM (titrated, usually from 46.1 µM), for inactives: top-dose growth rescue (activation), actives largely listed as activators; 1.8% of 410,000 active; note: potency is the fitted concentration of half-maximal effect; % of control where 0% means no effect; nearly all actives have a fitted effect of over 50% in size
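Luminescence from BacTiter-Glo reports growth of TDP-43-expressing yeast after 24 hr at 30 deg C with compound. Cells were raffinose-pregrown to mid-log, then seeded in galactose medium at OD600=0.02.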
aSyn rescue – inhibitors of alpha-synuclein toxicity in yeast. 0.14% of 370,000 active. Potency, µM (highest dose often 46.1 µM), for the others: at the highest dose growth rescue (activation), most hits filed as activators. Yeast expressing alpha-synuclein, growth rescue, BacTiter-Glo, 24 h. AID 652106; note: potency is the fitted concentration of half-maximal effect; % of control where 0% means no effect; nearly all actives have a fitted effect of over 65% in size
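Rescue of yeast growth: cells expressing toxic alpha-synuclein, induced in galactose at OD600 0.02, incubated with compound 24 h at 30 C. ATP luminescence quantified growth; inhibitors of toxicity appear as activators.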
mIDH1 inhibitor – blocks human mutant IDH1 R132H enzyme | O75874 | IDH1-R132H enzyme, NADPH consumption, diaphorase/resazurin fluorescence | Potency, µM (top dose mostly 76.6 µM), inactives show top-dose activity change, negative = inhibition, actives largely listed as inhibitors | 0.093% of 390,000 active; note: potency is the fitted concentration of half-maximal effect; % is set by controls: 0 for no effect and ±100 for the full control effect; nearly all actives have a fitted effect of over 65% in size
Target sequence (O75874 whole entry R132H, stated change not applied): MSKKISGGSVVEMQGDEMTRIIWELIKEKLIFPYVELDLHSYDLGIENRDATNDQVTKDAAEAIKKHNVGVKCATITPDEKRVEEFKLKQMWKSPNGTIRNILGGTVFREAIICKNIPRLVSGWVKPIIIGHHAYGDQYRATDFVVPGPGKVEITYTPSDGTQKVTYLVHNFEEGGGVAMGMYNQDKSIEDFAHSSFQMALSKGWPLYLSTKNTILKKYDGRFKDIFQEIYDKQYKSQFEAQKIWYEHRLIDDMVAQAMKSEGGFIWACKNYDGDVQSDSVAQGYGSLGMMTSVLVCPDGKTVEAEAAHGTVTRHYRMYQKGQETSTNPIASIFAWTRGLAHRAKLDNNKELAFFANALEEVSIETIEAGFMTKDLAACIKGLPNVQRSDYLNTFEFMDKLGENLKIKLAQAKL
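IDH1-R132H (0.5 ug/mL dispensed) in pH 7.5 Tris buffer was preincubated 30 min with compound, then given a substrate mix of 0.016 mM NADPH and 2 mM alpha-KG for 80 min at room temperature; remaining NADPH was read by diaphorase/resazurin fluorescence.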
Abeta rescue – restores growth of yeast expressing A-beta42 peptide; yeast expressing A-beta42, growth rescue, OD600, 48 h; response scale: 0% DMSO, 100% iron-clioquinol control; Potency, µM (series often up to 46.1 µM), actives largely listed as activators; 0.063% of 410,000 active; AID 1347071; note: potency is the fitted concentration of half-maximal effect; nearly all actives have a fitted effect of over 55% in size
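Yeast growth medium received pinned compounds, then yeast cells expressing toxic A-beta were added; plates incubated at 30 C for 48 hr. Growth read as absorbance at 600 nm, normalized to DMSO and equimolar FeCl3 plus clioquinol controls.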
Active calls of the source: *; i = inactive; ? = inconclusive; / = no result shown; [ ] = another dose, or the depositor's remark. Unless noted, calls come from the whole dose curve; as a rule, active = well fitted curve in the direction sought with a large enough effect; inconclusive = small, poorly fitted or top-dose-only effect, or another doubt; inactive = no such curve, though single readings can be large; an effect the other way counts as inactive or inconclusive.

SMILES	LDHA block	FUS yeast rescue	TDP-43 yeast inh	aSyn rescue	mIDH1 inhibitor	Abeta rescue
CCCNC(=O)N1[C@H]2CC[C@@H]1C(C(=O)OC)=C(c1ccc(Cl)c(C(F)(F)F)c1)C2	5.1	i	17.2%	4.6%	6.4%	?
CN1C(=O)C(=Cc2ccccc2Oc2ccc(Cl)c(F)c2)C(=O)N(C)C1=O	-13.2	i	22.4µM*	4.9%	-9.1%	i[9.22 µM]
COC(=O)C1=C(c2ccc(Cl)c(C(F)(F)F)c2)C[C@@H]2CC[C@H]1N2C(=O)NCCOc1ccc(OC)cc1	6.1	?	11.2µM*	?	0.4%	i
O=C1NC(=S)NC(=O)C1=Cc1ccc(Br)s1	-38.1*	i	-93.7%	-79.2%	-10.1%	i
CCOc1ccc(N2C(=O)/C(=C\c3cccs3)C(=O)NC2=S)cc1	-8.7	?	-42.9%	-75.5%	3.3%	i
CCOc1ccccc1N1C(=O)NC(=O)/C(=C/c2ccc3c4c(cccc24)CC3)C1=O	-72.2*	i	-16.7%	9.8%	1.9%	i
O=C(Nc1ccc2c(c1)OCCO2)c1cccn(Cc2ccccc2)c1=O	1.4	i	20µM*	/	7.9%	i
COC(=O)c1ccc(N2C(=O)CC(N3CCC(O)(c4ccc(Br)cc4)CC3)C2=O)cc1 (configuration not stated)	3.4	i	6.31µM*	7.5%	4.2%	i
C=CCn1cc(C=C2C(=O)N(C)C(=O)N(C)C2=O)c2ccccc21	1.0	i	-2.7%	5.6%	-8.6%	i
COC(=O)C1=C(c2ccc(F)cc2F)C[C@@H]2CC[C@H]1N2C(=O)N1CCC(O)(c2ccc(Cl)cc2)CC1	-1.2	?	20µM*	?	-3.0%	?
CCCCNC(=O)NC(=O)CCl	7.9	/	/	/	/	/
N#Cc1ccc(CN2CCC(c3c[nH]c4ccccc34)CC2)cc1	1.5	/	/	/	/	/
Cc1cc(C(=O)CCl)c(C)[nH]1	3.5	/	/	/	/	/
C[C@]12CC[C@H]3C(=CCc4cc(O)ccc43)[C@@H]1CCC2=O	5.8	i	10µM*	1.7%	-4.2%	i
COC(=O)C12CCC(CC1c1ccccc1)OC2=O (configuration not stated)	0.9	/	/	/	/	/
Cc1cccc(C)c1NC(=O)c1cccn(Cc2ccc3c(c2)OC(F)(F)O3)c1=O	3.3	?	20µM*	1.1%	1.7%	i
CCc1ccccc1N1C(=O)NC(=O)/C(=C\c2cc(C)n(C)c2C)C1=O	-9.1	i	7.1%	-12.6%	11.8%	i
S=C(NCCc1ccccc1)N1Cc2cc(N3CCCCC3)ccc2-n2nncc2C1	-2.4	?	35.5µM*	12.1%	/	i
O=C(Nc1ccccn1)NC12CC3CC(CC(C3)C1)C2	-2.9	i	3.16µM*	-6.7%	9.4%	i
COc1ccc(CNCCc2cccc(Cl)c2)cc1	2.5	/	/	/	/	/
CN(C)C(=O)Oc1ccc2c(=O)c(-c3ccccc3)coc2c1	2.8	/	/	/	/	/
C=C(COC(=O)CCC(=O)O)CC1CC(O)[C@]2(C)OC3CC4OC5C[C@]6(C)O[C@]7(C)CCC8OC9C[C@]%10(C)OC%11C(C)=CC(=O)OC%11CC%10OC9C[C@@H](C)C8OC7CC6O[C@]5(C)C/C=C\C4OC3CC2O1 (some centres not stated)	-13.6	7.08µM*	13.9%	-1.0%	-21.1%	i
CN1CCC(N(C)c2nc(-c3ccc([N+](=O)[O-])cc3)nc3ccccc23)CC1	1.2	/	-12.9%	0.6%	5.8%	i
c1ccc(C2c3ccccc3-n3nncc3CN2CC2CCCCC2)cc1 (configuration not stated)	-4.2	i	15.8µM*	-28.8%	5.3%[38.3 µM]	i
FC(F)Oc1ccc(CNCCc2c[nH]c3ccccc23)cc1	-1.5	/	/	/	/	/
SMILES	LDHA block	FUS yeast rescue	TDP-43 yeast inh	aSyn rescue	mIDH1 inhibitor	Abeta rescue
NN=C1C(Cl)=C(Cl)C(Cl)=C1Cl	2.0	i	17.8µM*	4.0%	12.7%	i
COC(=O)C1=C(c2ccc(-c3ccccc3)c(F)c2)C[C@@H]2CC[C@H]1N2C(=O)NC(C)C	2.6	?	?	4.1%	-0.9%	i
COc1ccc(CCN(C)Cc2cc(C(C)(C)C)c(O)c(C(C)(C)C)c2)cc1OC	0.3	/	/	/	/	/
CCOc1ccccc1CN1CCN(c2ccccc2)CC1	4.7	/	/	/	/	/
O=C(O)c1cccc2c1NC(c1cccc([N+](=O)[O-])c1)C1CC(Sc3ccccc3[N+](=O)[O-])C(Cl)C21 (configuration not stated)	2.6	i	-13.4%	-1.5%	29.3µM*	i
CC(C)N1CCN(Cc2c[nH]c3ccccc23)CC1	-1.3	/	/	/	/	/
Cc1nn(-c2nccs2)c2c1C(=O)CC(C)(C)C2Br (configuration not stated)	10.3	i	14.1µM*	-1.2%	-4.1%	i
NC(=O)c1ccc(NC(=O)c2cccn(Cc3ccccc3)c2=O)cc1	-1.9	i	7.0%	/	6.4%	i
CCOc1ccc(N2C(=O)NC(=O)/C(=C\c3ccccc3[N+](=O)[O-])C2=O)cc1	-52.7*	i	19.1%	1.9%	2.3%	i
O=C(CCn1c(=O)oc2ccccc21)N1CCN(c2ccccc2Cl)CC1	-0.8	i	12.6µM*	7.5%	3.2%	i
COc1ccc(CN2CCN(C(=O)COc3ccc4ccccc4c3)CC2)cc1	-2.3	/	/	/	/	/
O=C1NC(=O)C(=Cc2ccccc2Oc2ccc(F)cc2)C(=O)N1	-40.2*	i	-13.3%	-4.0%	1.9%	i
N#CCC1CN2CCC1C(c1ccccc1)C2 (configuration not stated)	2.4	/	/	/	/	/
CCC(=O)c1cn(Cc2ccccc2C#N)c2ccccc12	5.3	i	25.1µM*	5.1%	10.1%	i
CC(NC(C)c1ccc(Cl)cc1)C(=O)c1c[nH]c2ccccc12 (configuration not stated)	4.3	/	/	/	/	/
COc1ccccc1CNCCc1c[nH]c2ccccc12	-3.4	/	/	/	/	/
O=C1NCN(c2ccccc2)C12CCN(C(c1cccc3ccccc13)c1nnnn1Cc1ccccc1)CC2 (configuration not stated)	-5.6	?	15.0%	2.4%	/	i
Cc1ccc(NC(=O)CN2C(=O)CN=C(c3ccc(F)cc3)c3c2sc(C)c3C)cc1	-1.2	/	/	/	/	/
